High-throughput results from PubChem BioAssay.
Measles CPE: compounds protecting cells from measles virus cytopathic effect, primary screen, measles RdRp inhibitor project, single point, MLSMR library, absorbance | Measles virus-infected cells, CPE protection | protection (pct of control), % at 4 µM | actives 1.5% (n = 140,000); in the data active means protection mostly above about 24%, no sharp cut-off; inactive means mostly below about 26%
ROMK primary: ROMK potassium channel modulators, primary screen, cell-based, thallium flux, MLSMR library. actives 2% (n = 130,000). Tet-inducible ROMK, thallium flux fluorescence; actives lie on both sides. AID 1918, 2009. ATP-sensitive inward rectifier potassium channel 1 (Homo sapiens), P48048. B-score at 10 µM;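 active means signal ratio slope over the read window, or its plate-corrected B-score, at least 3 SD from the plate mean, either direction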;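 further: B-score of the F/F0 ratio slope over 7 to 12 s after thallium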
Target sequence (P48048 whole entry, looked up): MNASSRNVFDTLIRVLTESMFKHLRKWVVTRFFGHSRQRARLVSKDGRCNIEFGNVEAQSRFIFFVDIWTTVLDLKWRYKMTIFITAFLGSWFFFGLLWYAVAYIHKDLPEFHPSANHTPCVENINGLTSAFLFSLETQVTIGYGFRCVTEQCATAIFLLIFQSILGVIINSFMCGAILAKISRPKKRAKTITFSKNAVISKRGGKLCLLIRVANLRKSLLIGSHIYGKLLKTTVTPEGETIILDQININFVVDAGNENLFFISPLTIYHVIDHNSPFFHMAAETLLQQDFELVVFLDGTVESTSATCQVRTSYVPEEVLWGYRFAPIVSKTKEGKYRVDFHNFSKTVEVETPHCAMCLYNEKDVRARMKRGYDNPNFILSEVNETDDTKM
Cl transport mod: KCC2 cotransporter modulators, thallium flux, primary screen, cell-based, HEK293 KCC2, FluoZin-2 fluorescence, MLSMR | actives 2.2% (n = 190,000) | Solute carrier family 12 member 5 (Homo sapiens), Q9H2X9 | KCC2 cells, thallium flux FluoZin-2 fluorescence | B-score of Tl+ flux slope (higher = more flux/activation; lower = inhibition) at 10 µM;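 active means thallium flux slope and its plate-corrected score both differing from the plate sample mean at a set confidence after two filtering rounds, in either direction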;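 further: slope of fluorescence scaled to starting intensity during 10 to 20 s after thallium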
Arbovirus inh: antivirals against arbovirus infection, primary screen, cell-based, full library, 10K replicate subset | arbovirus infection cell-based antiviral screen | inhibition, % at 10 µM | actives 0.37% (n = 200,000) | AID 1251, 2008; in the data active means inhibition above about 30%
HSV replic up: enhancers of HSV replication in host cells, fold increase, host cell viability; HSV replication augmentation in cells; maximum fold increase; actives 0.005% (n = 220,000); in the data active means maximum fold increase above about 1.5; tested in PC3 cells
Active calls of the source: *; i = inactive; x = no result given; + = active, no number. Sampled rows, rich in hits. Any-hit rate of the full collection: about 4%.

SMILES	Measles CPE	ROMK primary	Cl transport mod	Arbovirus inh	HSV replic up
CC(C)(C)OC(=O)N1CCC(c2c(C(=O)O)cnn2-c2ccccc2)CC1	32*	x	-0.0022	1	i
COc1ccc(C(=O)NCC(C)(C)SCc2c(C)cc(C)cc2C)cc1	30	x	1.3	46*	i
Cc1ccc(C(=O)NC(=S)Nc2ccc3c(c2)OCCO3)c(C)c1	5	x	13*	6	i
COc1cc2cc(CN(Cc3cccs3)C(=S)Nc3cccc(C)c3)c(=O)[nH]c2cc1OC	11	0.28	-0.45	-4	x
COC(=O)c1ccccc1NS(=O)(=O)c1ccc(O)c(C(=O)O)c1	6	x	0.75	-1	i
COc1ccc(-c2cc(C(=O)Nc3c(C)n(C)n(-c4ccccc4)c3=O)no2)cc1OC	x	0.12	-0.87	9	i
CCc1cc2c(nc1CC)CCN(CC/C(C)=N/O[C@@H](C)c1cc(-c3c(C)cc(C)cc3C)no1)C2	25*	-3.5	-1.2	-21	x
Cc1ccc2nc(NC(=O)c3ccco3)sc2c1	6	-0.81	-1.6	7	i
C#Cc1ccc([C@H]2C=C(C(=O)NC3CC3)O[C@@H](OCC)[C@@H]2CCCO)cc1	x	x	-1.2	2	i
N#CC1=C(N)Oc2cc(O)ccc2C1c1cccnc1 (centres undefined)	x	-0.86	-0.3	15	i
O=C(NNC(=O)c1ccccn1)c1cccc([N+](=O)[O-])c1	x	0.95	1.3	-34	i
COc1ccc(NC(=O)C(c2ccccc2)N(C)C(=O)c2ccc(=O)[nH]c2)cc1 (centres undefined)	31*	0.42	0.088	1	i
CCOC(=O)c1c(C)c(C(=O)N2CCc3ccccc3C2)c(C)n1CC	14	x	-4.6*	-24	i
C[n+]1cccc(CNC(=O)/C=N/O)c1	+	0.1	0.15	3	i
CC1CCCC(NC(=O)Cc2ccc(Br)cc2)C1C (centres undefined)	5	-0.47	0.043	-2	i
O=S(=O)(Nc1ccccc1)c1ccc(Oc2ncc(C(F)(F)F)cc2Cl)cc1	41*	x	x	-39	i
O=C(COC(=O)/C=C/c1ccc2c(c1)OCO2)NC1CC1	26*	x	1.1	-3	i
CCCCOC(=O)CSc1nc2ccccc2o1	x	0.48	0.0019	x	i
CCC(C)(C)c1ccc(OCCCC[n+]2ccc(C)cc2)c(C(C)(C)CC)c1	x	-5.9*	-1.2	-27	i
Cc1nn(C)c(C)c1NC(=O)CSc1nc(C2CC2)nc2c1cnn2-c1ccccc1	62*	x	-0.56	-5	i
CC(=O)N(C)C1=C(O)c2ccccc2C(=O)C1=O	39*	0.024	-0.61	-6	i
O=C(COC(=O)c1ccc(OC(F)F)cc1)NCCCN1CCCC1=O	x	x	0.26	x	i
O=C(Nc1ccc(S(=O)(=O)Nc2nccs2)cc1)c1ccc(F)c(S(=O)(=O)N2CCOCC2)c1	x	-0.0021	0.27	-4	i
O=C(NNC(=O)c1cccs1)c1ccc(Cl)c([N+](=O)[O-])c1	8	-0.33	-0.41	2	i
O=C(NNC(=S)Nc1cccc(C(F)(F)F)c1)c1cccc(Cl)c1	8	x	5.8*	-8	i
SMILES	Measles CPE	ROMK primary	Cl transport mod	Arbovirus inh	HSV replic up
CNC(=O)NC(=O)C(C)OC(=O)c1cc2c(s1)CCCCC2 (centres undefined)	29*	x	-0.72	-2	x
COC(=O)N/N=C(\C)c1ccco1	x	1.8	x	-3	i
CCc1ccc(S(=O)(=O)/N=C2\C=CC(=O)c3ccccc32)cc1	x	x	-0.029	-33	i
CN1/C(=C\C(=O)CN2C(=O)NC3(CCCCCC3)C2=O)C(C)(C)c2ccccc21	14	-2.8*	-3.6*	3	i
COC(=O)C1CC(O)CN1C(=O)Nc1ccccc1 (centres undefined)	x	0.75	-1	3	i
CC(=O)/C(C#N)=C1\NC(=O)C(Cc2ccccc2Cl)S1 (centres undefined)	38*	2	0.66	2	x
COc1ccc(/C=C2/CCc3ccccc3C2=O)cc1OC	7	-0.11	-1.2	0	i
Cc1noc(C)c1S(=O)(=O)Nc1ccc(C(=O)NC2CCCCC2C)cc1 (centres undefined)	8	x	1.2	-2	i
O=C(COc1ccc(Cl)cc1Cl)N1CCN(c2ccccn2)CC1	x	-2.1	-1.1	5	i
CC1(C)CC2CC(C)(CN2C(=S)NC(=O)c2ccccc2Cl)C1 (centres undefined)	9	x	55*	-17	i
CC1Cc2ccccc2N1C1=CC(=O)CCC1 (centres undefined)	x	0.034	0.63	10	i
COc1ccc(CCNC(=O)CSc2ccc(-c3cccs3)nn2)cc1OC	x	0.97	0.13	4	i
S=C(N/N=C/c1ccccc1Cl)Nc1ccccc1	44	x	16*	-6	i
CCc1nnc(NC(=O)CSc2nc3cc(OC)ccc3cc2C)s1	x	x	-1.2	-6	i
CCOC(=O)C1=C(C)C/C(=N\NC(=O)c2ccccc2O)CC1	x	x	0.46	x	i
O=c1c2cc(F)ccc2[nH]c(=S)n1CCCN1CCOCC1	24	x	6.4*	11	i
CC1(C)Cc2c(ccc3ccccc23)C2=C(C(=O)N3CCCC3)C(=O)C(=O)N21	x	0.43	-1.9	15	i
N#Cc1cc(-c2ccccc2)cn(Cc2c(Cl)cccc2Cl)c1=O	53*	x	-0.95	-8	i
O=c1c2ccccc2nc(-c2ccccc2)n1CCCN1CCOCC1	25*	-0.16	0.27	7	i
O=C1Nc2ccccc2C1(c1ccccc1)c1ccccc1	52*	x	x	-32	i
CC1=NN(C(N)=S)C(=O)C1N=Nc1ccccc1C (centres undefined)	3	x	18*	-2	i
Cc1scc(C(=O)Nn2cnnc2)c1-c1ccccc1	41*	x	-0.54	12	i
Cc1cc(C)n(-c2nc(-n3nc(C)cc3C)c3c4c(sc3n2)COC(C)(C)C4)n1	16	-0.011	x	0	x
O=C(CCCn1c(=S)[nH]c2ccccc2c1=O)N1CCN(c2cccc(Cl)c2)CC1	59*	x	-0.66	4	i
C/C(=C\C(=O)c1ccccc1)Nc1ccc2c(c1)OCO2	30*	x	-0.79	-14	i
Cc1cc(Nc2ccccc2)n(C(=O)c2ccc(Cl)cc2)n1	44*	x	0.35	-3	i
O=C(Cc1ccc(F)cc1)Nc1ccc(F)c([N+](=O)[O-])c1	72*	-1.1	-0.75	7	i
NC(=O)C1CC(=O)N(c2ccc(OCc3ccc(Cl)cc3)cc2)C1 (centres undefined)	x	-0.39	-0.72	20	i
